Several values for one entry are separate records, joined by “and”; a condition that tells them apart may be missing. Identical values can stand only once.

The target in one assay is Solute carrier family 2, facilitated glucose transporter member 1 (Homo sapiens) (UniProt P11166). The assay is described as follows: ST_JUDE_LEISH: Cytotoxicity at 2uM final concentration against transgenic Leishmania Mexicana promastigotes LmGLUT1 that are glucose transport deficient and complemented with the human glucose transporter GLUT1. Activity is measured by DNA content using SYBR green in vitro. The assay is classed as functional.
Sequence of Solute carrier family 2, facilitated glucose transporter member 1 (Homo sapiens) (P11166 whole entry): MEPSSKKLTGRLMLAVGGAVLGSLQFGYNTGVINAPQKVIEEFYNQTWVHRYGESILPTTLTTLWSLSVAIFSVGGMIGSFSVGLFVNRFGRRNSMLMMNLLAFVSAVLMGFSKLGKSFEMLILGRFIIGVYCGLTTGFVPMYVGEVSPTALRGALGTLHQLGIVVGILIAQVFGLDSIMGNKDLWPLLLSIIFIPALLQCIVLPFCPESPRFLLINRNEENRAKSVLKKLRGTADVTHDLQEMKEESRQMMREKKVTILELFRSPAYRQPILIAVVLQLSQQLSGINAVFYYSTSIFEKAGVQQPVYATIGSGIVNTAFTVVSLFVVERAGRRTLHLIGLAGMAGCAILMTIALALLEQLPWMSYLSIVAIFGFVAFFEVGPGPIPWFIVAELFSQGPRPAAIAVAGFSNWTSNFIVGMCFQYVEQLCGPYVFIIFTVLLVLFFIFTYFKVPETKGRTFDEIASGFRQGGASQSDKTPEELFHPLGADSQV
What is called inhibition is the relative decrease from the control value, in per cent. Take `O=C(NC1CCN(Cc2ccccc2)CC1)c1cccc(-c2cc3cc(Cl)c(Cl)cc3[nH]2)c1`: the inhibition is 2.36%.
For the compound `COc1ccc2nccc([C@@H](O)CN3CCC(NC(=O)Cc4cc5ccccc5s4)CC3)c2c1`, the inhibition turned out to be 8.41%.
`Fc1ccc(C=NN=c2cc[nH]c3ccccc23)cc1`: the inhibition was found to be 11.7%.
The same measure, in the same setting: the figure for `O=C(NCC1CCC(C(=O)NCc2cccc(C(F)(F)F)c2)CC1)c1ccc(O)c(-c2ccc(Cl)c(Cl)c2)c1` (stereo not drawn) is 0.99%.
As to `COc1ccc(N2CCN(CCCCNC(=O)c3ccc(NC(=O)c4ccc(C(F)(F)F)cc4)cc3)CC2)c(OC)c1`, the inhibition was determined as 9%.
Same read-out and setting: the figure for `Cc1c(Cl)cccc1S(=O)(=O)Nc1cccc(CCN2CCC(N3CCCCC3)CC2)c1` is 2.7%.
On the same count and under the same terms, the figure for `COC(=O)c1cccc(CNCc2ccc(-c3cccc(-c4nc5cccc(C)c5[nH]4)c3)cc2)c1` is -0.37%.
The same measure, in the same setting: the figure for `O[C@@H](c1cc(C(F)(F)F)nc2c(C(F)(F)F)cccc12)[C@H]1CCCCN1` is 13.6% and 1.21%; for `O=C(Cc1ccccc1)NC(CCN1CCC(N(C2CC2)S(=O)(=O)c2cccc(C(F)(F)F)c2)CC1)c1ccc(Cl)c(Cl)c1` (stereo not drawn) it is 5.55%.
Take `CCNc1cc(C)nc(Nc2ccc(NC(=O)c3c(F)cccc3Cl)cc2)n1`: the inhibition is 10.6%.
As to `Cc1cc(O)c(CNC2CCCCC2)cc1C`, the inhibition was determined as 1.17%.
`CN(C)Cc1cccc(-c2ccc3ccnc(N)c3c2)c1`: the inhibition was found to be 1.78%.
On to `O=C(N[C@H]1CCN(CCc2ccc(O[C@H]3CCNC3)cc2)C1)c1ccc(Cl)c(Cl)c1`, for which the inhibition was found to be 14.2%.
The same measure, in the same setting: the same measure for `CCOC(=O)NCCSC(C)(C)[C@H](NC(=O)[C@H](Cc1cc2ccccc2s1)[C@H](CC)N(O)C=O)C(=O)Nc1nccs1`: 0.32%.
Regarding `c1nc2nc3c(c(Nc4ccc5c(c4)CCC5)n2n1)CCC3`, the inhibition turned out to be 3.23%.
As for `COc1ccc(O)c(C(=O)c2cc(C#N)c(=O)n(-c3ccc(Oc4ccccc4)cc3)c2)c1`, the inhibition was 10.2%.
Still for that read-out and setting: the same measure for `CCCNCc1ccc(-c2ccc(CN(CCOC)C(=O)c3cnc(C)cn3)cc2)nc1`: -0.38%; for `Fc1ccc2[nH]c(-c3ccc(-c4ccc(CN5CCN(c6cnccn6)CC5)cc4)s3)nc2c1`: 2.41%.
For the compound `Cc1ccc(C2CC(c3cccs3)=NN2C(=O)c2ccc(Br)o2)cc1` (stereo not drawn), the inhibition worked out at 3.24%.
For `CCN(CC)/C(=N/C(=N)NCc1ccc(Cl)cc1)NCCCCCCN/C(=N\C(=N)NCc1ccc(Cl)cc1)N(CC)CC`, the inhibition was 9.05%.
For `CCN(CC)C(=O)c1cnc(-c2ccccc2)nc1Oc1cccc(Cl)c1`, the inhibition was -0.46%.
On to `CC(C)(C)c1ccc(NC(=O)c2cccc(CN3CCCN(Cc4cccc(Cl)c4)CC3)c2)cc1`, for which the inhibition came out at 5.32%.
Same read-out and setting: the figure for `CCOc1cc(C(=O)NCCN(C(C)C)C(C)C)ccc1-c1nc2cc(Cl)ccc2[nH]1` is 2.57%.
In the case of `CCCCCN1C(=O)C(c2ccccc2)(c2ccccc2)N=C1N`, the inhibition came to 4.32%.
In the case of `COc1cc2nc(N3CCN(c4nc(N)c5cc(OC)c(OC)cc5n4)CC3)nc(N)c2cc1OC`, the inhibition worked out at 5.24%.
On the same count and under the same terms, the same measure for `Nc1nc(N)c2c(CCc3ccc(Cl)c(Cl)c3)cccc2n1`: 10.7%; for `CC(=O)Nc1ccc(OCCN(Cc2ccccc2OC(F)(F)F)c2ccc(C(F)(F)F)c(C#N)c2)c(Cl)c1`: 2.43%; for `O=C(NC1CCCCC1)c1csc(C2CCCN(C(=O)c3ccc(O)c(-c4cccc(C(F)(F)F)c4)c3)C2)n1` (stereo not drawn): 0.87%.
On the same count and under the same terms, the figure for `CC(C)CN(c1nc(C(=O)NNC(=O)[C@H](CC2CC2)NC(=O)c2cc3cc(OCCN(C)C)ccc3o2)cs1)C1CC1` is 6.19%; for `Cc1cccc2nc(-c3cccc(-c4ccc(NC(=O)NC(C)C)cc4)c3)[nH]c12` it is 0%; for `c1cc(CNC2CCCC2)cc(-c2ccc(CNc3ccc4ncccc4c3)cc2)c1` it is -0.78%.
For the compound `CCc1c(C)nc(-n2nc(C)cc2NC(=O)CC(c2ccccc2)c2ccccc2)[nH]c1=O`, the inhibition was -2.32%.
For the compound `Cc1cccc(C)c1OC(=O)CSc1nnc(-c2ccccc2O)o1`, the inhibition was determined as 1.32%.
On to `CCOc1ccc2nc(C)cc(N/N=C/c3cccc([N+](=O)[O-])c3)c2c1`, for which the inhibition turned out to be 0.39%.
The same measure, in the same setting: the same measure for `CCCCCc1cc(OC(C)=O)c2c(c1)OC(C)(C)C=C2C1=CCN(Cc2ccccc2)CC1`: 1.74%.
Still for that read-out and setting: the figure for `O=C(Cc1c[nH]cn1)Nc1cccc(-c2ccc(-c3nc4cc(C(F)(F)F)ccc4[nH]3)cc2)c1` is 3.54%.
As to `CNc1ccc(CNCc2cccc(-c3ccc(-c4nc5cc(C(F)(F)F)ccc5[nH]4)cc3)c2)cc1`, the inhibition is -1.26%.
On the same count and under the same terms, the same measure for `CCN(CC)CCN(Cc1ccc(-c2ccc(C(F)(F)F)cc2)cc1)C(=O)c1c[nH]c2ccc(Br)cc12`: 1.48%.
As for `CCOc1cc(C(=O)NCC2CCN(CC3CCCCC3)CC2)ccc1-c1nc2cc(Cl)ccc2[nH]1`, the inhibition stood at 0.56%.

For a further assay, the target named is Hexose transporter 1 (Plasmodium falciparum) (UniProt O97467). The assay is described as follows: ST_JUDE_LEISH: Cytotoxicity at 2uM final concentration against transgenic Leishmania Mexicana promastigotes LmPfHT that are glucose transport deficient and complemented with the Plasmodium falciparum hexose transporter. Activity is measured by DNA content using SYBR green in vitro. The assay is classed as functional.
For the compound `O=C(NC1CCN(Cc2ccccc2)CC1)c1cccc(-c2cc3cc(Cl)c(Cl)cc3[nH]2)c1`, the inhibition is -1.61%.
Same read-out and setting: the figure for `COc1ccc2nccc([C@@H](O)CN3CCC(NC(=O)Cc4cc5ccccc5s4)CC3)c2c1` is 6.59%.
`Fc1ccc(C=NN=c2cc[nH]c3ccccc23)cc1`: the inhibition came to 13.4%.
Still for that read-out and setting: the same measure for `O=C(NCC1CCC(C(=O)NCc2cccc(C(F)(F)F)c2)CC1)c1ccc(O)c(-c2ccc(Cl)c(Cl)c2)c1` (stereo not drawn): 2.82%; for `COc1ccc(N2CCN(CCCCNC(=O)c3ccc(NC(=O)c4ccc(C(F)(F)F)cc4)cc3)CC2)c(OC)c1`: 8.75%.
Still for that read-out and setting: the figure for `Cc1c(Cl)cccc1S(=O)(=O)Nc1cccc(CCN2CCC(N3CCCCC3)CC2)c1` is 4.32%.
Turning to `COC(=O)c1cccc(CNCc2ccc(-c3cccc(-c4nc5cccc(C)c5[nH]4)c3)cc2)c1`, the inhibition was -1.65%.
Turning to `O[C@@H](c1cc(C(F)(F)F)nc2c(C(F)(F)F)cccc12)[C@H]1CCCCN1`, the inhibition was 8.31% and 0.88%.
In the case of `O=C(Cc1ccccc1)NC(CCN1CCC(N(C2CC2)S(=O)(=O)c2cccc(C(F)(F)F)c2)CC1)c1ccc(Cl)c(Cl)c1` (stereo not drawn), the inhibition turned out to be 3.86%.
On the same count and under the same terms, the same measure for `CCNc1cc(C)nc(Nc2ccc(NC(=O)c3c(F)cccc3Cl)cc2)n1`: 11%.
On the same count and under the same terms, the same measure for `Cc1cc(O)c(CNC2CCCCC2)cc1C`: 1.33%; for `CN(C)Cc1cccc(-c2ccc3ccnc(N)c3c2)c1`: 3.34%; for `O=C(N[C@H]1CCN(CCc2ccc(O[C@H]3CCNC3)cc2)C1)c1ccc(Cl)c(Cl)c1`: 10.1%.
On the same count and under the same terms, the same measure for `CCOC(=O)NCCSC(C)(C)[C@H](NC(=O)[C@H](Cc1cc2ccccc2s1)[C@H](CC)N(O)C=O)C(=O)Nc1nccs1`: 0.28%.
Regarding `c1nc2nc3c(c(Nc4ccc5c(c4)CCC5)n2n1)CCC3`, the inhibition was -0.85%.
In the case of `COc1ccc(O)c(C(=O)c2cc(C#N)c(=O)n(-c3ccc(Oc4ccccc4)cc3)c2)c1`, the inhibition came out at 8.65%.
With `CCCNCc1ccc(-c2ccc(CN(CCOC)C(=O)c3cnc(C)cn3)cc2)nc1`, the inhibition turned out to be 0.25%.
For `Fc1ccc2[nH]c(-c3ccc(-c4ccc(CN5CCN(c6cnccn6)CC5)cc4)s3)nc2c1`, the inhibition came to 1.2%.
Turning to `Cc1ccc(C2CC(c3cccs3)=NN2C(=O)c2ccc(Br)o2)cc1` (stereo not drawn), the inhibition came to 1.47%.
Same read-out and setting: the figure for `CCN(CC)/C(=N/C(=N)NCc1ccc(Cl)cc1)NCCCCCCN/C(=N\C(=N)NCc1ccc(Cl)cc1)N(CC)CC` is 8.96%; for `CCN(CC)C(=O)c1cnc(-c2ccccc2)nc1Oc1cccc(Cl)c1` it is 2.57%.
`CC(C)(C)c1ccc(NC(=O)c2cccc(CN3CCCN(Cc4cccc(Cl)c4)CC3)c2)cc1`: the inhibition came out at 4.37%.
Turning to `CCOc1cc(C(=O)NCCN(C(C)C)C(C)C)ccc1-c1nc2cc(Cl)ccc2[nH]1`, the inhibition was 1.66%.
The same measure, in the same setting: the figure for `CCCCCN1C(=O)C(c2ccccc2)(c2ccccc2)N=C1N` is 2.96%; for `COc1cc2nc(N3CCN(c4nc(N)c5cc(OC)c(OC)cc5n4)CC3)nc(N)c2cc1OC` it is 4.56%; for `Nc1nc(N)c2c(CCc3ccc(Cl)c(Cl)c3)cccc2n1` it is 11.2%.
In the case of `CC(=O)Nc1ccc(OCCN(Cc2ccccc2OC(F)(F)F)c2ccc(C(F)(F)F)c(C#N)c2)c(Cl)c1`, the inhibition was found to be 2.88%.
On the same count and under the same terms, the same measure for `O=C(NC1CCCCC1)c1csc(C2CCCN(C(=O)c3ccc(O)c(-c4cccc(C(F)(F)F)c4)c3)C2)n1` (stereo not drawn): 1.44%.
`CC(C)CN(c1nc(C(=O)NNC(=O)[C@H](CC2CC2)NC(=O)c2cc3cc(OCCN(C)C)ccc3o2)cs1)C1CC1`: the inhibition amounted to 6.53%.
Take `Cc1cccc2nc(-c3cccc(-c4ccc(NC(=O)NC(C)C)cc4)c3)[nH]c12`: the inhibition was 2.42%.
Regarding `c1cc(CNC2CCCC2)cc(-c2ccc(CNc3ccc4ncccc4c3)cc2)c1`, the inhibition turned out to be 0.28%.
The same measure, in the same setting: the figure for `CCc1c(C)nc(-n2nc(C)cc2NC(=O)CC(c2ccccc2)c2ccccc2)[nH]c1=O` is -2.23%; for `Cc1cccc(C)c1OC(=O)CSc1nnc(-c2ccccc2O)o1` it is 2.43%; for `CCOc1ccc2nc(C)cc(N/N=C/c3cccc([N+](=O)[O-])c3)c2c1` it is 0.05%.
On to `CCCCCc1cc(OC(C)=O)c2c(c1)OC(C)(C)C=C2C1=CCN(Cc2ccccc2)CC1`, for which the inhibition turned out to be 1.45%.
For the compound `O=C(Cc1c[nH]cn1)Nc1cccc(-c2ccc(-c3nc4cc(C(F)(F)F)ccc4[nH]3)cc2)c1`, the inhibition turned out to be 3.75%.
`CNc1ccc(CNCc2cccc(-c3ccc(-c4nc5cc(C(F)(F)F)ccc5[nH]4)cc3)c2)cc1`: the inhibition turned out to be 1.48%.
Same read-out and setting: the same measure for `CCN(CC)CCN(Cc1ccc(-c2ccc(C(F)(F)F)cc2)cc1)C(=O)c1c[nH]c2ccc(Br)cc12`: 1.01%.
On the same count and under the same terms, the figure for `CCOc1cc(C(=O)NCC2CCN(CC3CCCCC3)CC2)ccc1-c1nc2cc(Cl)ccc2[nH]1` is 1.54%.

The values above are taken from ChEMBL document CHEMBL3433997, “St. Jude Leishmania screening dataset” (2016).
